Paper PMC4336329 (PLoS ONE, 2015)
Out of some 310,000 compounds screened, about 14,000 (4.5%) showed an effect of 50% or more. Effects have a minus sign here. Many of the other results were omitted from the sample, so strong results are more common in it than they were.

What follows are compounds tested against human ether-à-go-go-related gene (hERG) potassium channel (human, UniProt Q12809) (assay: primary screen, population patch clamp on CHO cells stably expressing hERG; higher = less effect of the substance).
Chain of human ether-à-go-go-related gene (hERG) potassium channel (Q12809 whole entry, looked up): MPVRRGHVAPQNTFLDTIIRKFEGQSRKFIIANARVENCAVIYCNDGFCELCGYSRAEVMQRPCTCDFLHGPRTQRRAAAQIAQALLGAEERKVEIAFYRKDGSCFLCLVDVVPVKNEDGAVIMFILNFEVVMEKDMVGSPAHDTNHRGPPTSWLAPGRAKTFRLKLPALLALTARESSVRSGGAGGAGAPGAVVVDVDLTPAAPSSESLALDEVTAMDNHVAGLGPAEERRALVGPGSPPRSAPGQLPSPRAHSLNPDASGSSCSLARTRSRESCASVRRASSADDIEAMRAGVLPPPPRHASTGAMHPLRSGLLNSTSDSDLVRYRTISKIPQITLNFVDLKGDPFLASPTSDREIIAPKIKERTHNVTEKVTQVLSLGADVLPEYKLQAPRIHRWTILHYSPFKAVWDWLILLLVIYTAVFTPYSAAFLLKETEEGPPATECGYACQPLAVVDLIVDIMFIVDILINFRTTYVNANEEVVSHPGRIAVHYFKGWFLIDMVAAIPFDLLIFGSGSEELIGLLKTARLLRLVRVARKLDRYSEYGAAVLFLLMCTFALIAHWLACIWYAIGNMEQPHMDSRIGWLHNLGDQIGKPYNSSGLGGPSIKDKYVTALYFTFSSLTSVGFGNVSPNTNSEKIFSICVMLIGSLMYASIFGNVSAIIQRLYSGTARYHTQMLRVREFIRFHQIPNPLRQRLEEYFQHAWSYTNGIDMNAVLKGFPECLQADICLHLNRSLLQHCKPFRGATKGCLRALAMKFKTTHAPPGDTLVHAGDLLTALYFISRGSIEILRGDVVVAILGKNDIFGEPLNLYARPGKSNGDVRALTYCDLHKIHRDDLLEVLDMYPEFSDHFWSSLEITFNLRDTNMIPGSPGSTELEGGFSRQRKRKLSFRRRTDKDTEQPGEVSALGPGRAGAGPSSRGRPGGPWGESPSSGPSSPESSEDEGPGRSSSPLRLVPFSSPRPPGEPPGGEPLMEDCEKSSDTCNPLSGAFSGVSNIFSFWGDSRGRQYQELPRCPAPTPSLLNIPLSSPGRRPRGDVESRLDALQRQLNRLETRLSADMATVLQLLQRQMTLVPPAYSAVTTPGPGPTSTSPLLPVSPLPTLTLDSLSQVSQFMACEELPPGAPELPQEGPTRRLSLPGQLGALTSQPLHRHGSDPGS
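Further: peak tail current of the secondary pulse compared with the same well before compound.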

Row | Compound | hERG current change (%, negative = inhibition) at 10uM [%]
1 | COc1ccccc1C(=O)NC(CCSC)C(=O)N1CCN(C(C)=O)CC1 (stereo not shown) | -0.345
2 | Cc1ccc2[nH]c(=O)c(CN(CCCN(C)C)C(=O)Nc3ccc(F)cc3)cc2c1 | -70.7
3 | Cc1oc2c(Cl)c(Cl)c(O)c(CN(C)C)c2c1C(=O)c1ccc(Cl)cc1 | -1.39
4 | N#Cc1ccccc1Sc1ccccc1C(=O)Nc1ccccc1 | 0.339
5 | CCCCCC1CC(/C(C)=N/NC(N)=O)OC1=O (stereo not shown) | -7.05
6 | CCOC(=O)C1CCCN(C(=O)c2cc(-c3ccncc3)nc3ccccc23)C1 (stereo not shown) | -32.4
7 | CCNc1nc2nc3ccc(C)cn3c(=O)c2cc1C(=O)NCC1CCCO1 (stereo not shown) | -70.6
8 | CSc1ccc(NC(=O)NCCCN2CCC(Cc3ccccc3)CC2)cc1 | -75.9
9 | CCCCN(C(=O)c1cc2c(s1)CCC2)c1c(N)n(CCCC)c(=O)[nH]c1=O | -0.537
10 | Cc1ccc(CC(=O)Nc2ccc(S(=O)(=O)Nc3nccc(C)n3)cc2)cc1 | 1.2
11 | CCN1CCN(c2ccc(NC(=O)c3ccco3)cc2Cl)CC1 | -4.06
12 | Cc1ccc(NC(=S)NCC2CCCO2)cc1C (stereo not shown) | -1.97
13 | C#Cc1ccc([C@@H]2C=C(C(=O)NCc3ccccc3)O[C@H](OCc3ccc(CO)cc3)C2)cc1 | 6.15
14 | c1csc(C2Nc3cccc4cccc(c34)N2)c1 | -17.2
15 | CN(c1cccc(NC(=O)c2cccc([N+](=O)[O-])c2)c1)S(C)(=O)=O | 13.1
16 | COc1cc(/C=N/O)ccc1OCc1ccc([N+](=O)[O-])cc1 | -23.5
17 | N#Cc1ccc(NCC(=O)N2CCN(S(=O)(=O)c3ccccc3)CC2)cc1 | -70.2
18 | COc1ccc(CCC(=O)NCCS(=O)(=O)N2CCN(c3ccc(OC)cc3)CC2)cc1 | 7.57
19 | CC1CN(Cc2cc(=O)oc3cc(O)ccc23)CC(C)O1 (stereo not shown) | -23.3
20 | CCOC(=O)N1CCN(CC(=O)Nc2cccc(Br)c2)CC1 | -18.9
21 | Cc1cccc(NC(=O)CCN2C(=O)C3C4C=CC(C4)C3C2=O)n1 (stereo not shown) | 5.71
22 | COc1ccc2c(C)c(CCC(=O)N3C[C@H]4C[C@@H](C3)c3cccc(=O)n3C4)c(=O)oc2c1 | -34.9
23 | CCOc1ccc(C)cc1S(=O)(=O)Nc1ccc(Cl)cn1 | -3.98

Row | Compound | hERG current change (%, negative = inhibition) at 10uM [%]
24 | COc1ccc(OC)c(/C=N/NC(=O)CCN2CCN(C(c3ccccc3)c3ccccc3)CC2)c1 | -2.39
25 | Cc1cc(N2CCN(c3ccccn3)CC2)n2nc(C)nc2n1 | -51.4
26 | COc1cc2c3nnc(-c4ccc(F)cc4)c-3cn(Cc3ccc(C)cc3)c2cc1OC | 2.79
27 | CC1(C)C(=O)N(c2ccccc2)C(=O)c2ccccc21 | 9.68
28 | CC(C)(C)NC(=O)CN1C(=O)/C(=C/c2ccccc2)SC1=S | 10
29 | CN(CC(CC(=O)Nc1nncs1)c1ccccc1)S(=O)(=O)c1ccccc1 (stereo not shown) | -14.2
30 | Cc1cc(C)n2nc(SCC(=O)c3cc(C)n(CC4CCCO4)c3C)nc2n1 (stereo not shown) | 1.05
31 | COc1cccc(-c2ccc(NC(=O)C3CCCN(CCCn4cccn4)C3)cc2)c1 (stereo not shown) | -64.1
32 | CCCCC(CC)C(=O)Nc1ccc(Nc2ccccc2)cc1 (stereo not shown) | -12.8
33 | CCOC(=O)c1c(C)nsc1NCc1ccccc1 | 5.94
34 | O=C(NCCS(=O)(=O)N1CCN(c2ccccc2F)CC1)c1ccc(Br)o1 | -6.39
35 | Cn1c(-c2ccc3c(c2)OCO3)cnc1NCc1ccccc1.O=C(O)C(=O)O | -60
36 | Cc1[nH]n(-c2ccccc2)c(=O)c1C=NC1CCCCC1 | -10.5
37 | CNC(=O)CN(c1cc(C)ccc1OC)S(=O)(=O)c1ccc(C)cc1 | -0.703
38 | CC[n+]1c(/C=C/c2ccc(OC)c(OC)c2)ccc2ccccc21.[I-] | 23.5
39 | CN(C)S(=O)(=O)c1cccc(NC(=S)N/N=C/C(c2ccccc2)c2ccccc2)c1 | 1.1
40 | Cc1ccc(S(=O)(=O)N(Cc2ccc(Cl)cc2)c2ccccc2C(=O)NCc2ccco2)cc1 | -10.8
41 | O=[N+]([O-])c1ccc(OCC(O)CN2CCN(c3ccccc3F)CC2)cc1 (stereo not shown) | -75.3
42 | O=C(COc1cccc(F)c1)NNC(=O)Cc1ccc(S(=O)(=O)N2CCOCC2)s1 | -11.9
43 | CCOc1ccc(C(=O)NC(C(=O)NCC(c2cccs2)N(C)C)C(C)C)cc1 (stereo not shown) | -19.8
44 | COC(=O)c1ccc(C)c(NC(=O)c2ccc(CN3CCc4ccccc4C3)cc2)c1 | 6.57
45 | CCc1ccc(-c2cn3c(n2)SCC3)cc1 | 4.12
46 | Cc1ccc(NC(=O)CCN2CCC(C(N)=O)CC2)cc1 | 17.3

Row | Compound | hERG current change (%, negative = inhibition) at 10uM [%]
47 | Cc1cc(NC(=O)c2cccs2)ncc1NC(=O)C(C)(C)C | 9.59
48 | COc1ccccc1/C=C/CN1CCSCC1 | -3.74
49 | CCn1c(SCCOc2ccc(Cl)cc2)nnc1-c1cccs1 | -53.8
50 | CCCCn1c(N)c(Sc2ccc([N+](=O)[O-])cc2)c(=O)[nH]c1=O | -79.5
51 | CC1(C)SC(=S)N(/N=C/c2ccc(O)cc2)C1N(O)C(=O)Nc1ccc([N+](=O)[O-])cc1 (stereo not shown) | -10.2
52 | CC(=O)Nc1cc(C(=O)NCc2ccco2)ccc1Sc1ccc(C)cc1 | -17.8
53 | CCOCCCN1CN(Cc2ccco2)CNC1=S | 7.86
54 | CC1CCN(C2CC(=O)N(c3ccc(Br)cc3Br)C2=O)CC1 (stereo not shown) | 2.17
55 | Cc1ccc2c(C)c(C(=O)Nc3ccc(S(N)(=O)=O)cc3)oc2c1C | 31.2
56 | C1CCc2nc3c(nc2C1)CCCC3 | -10.7
57 | CCc1cc(Br)ccc1N1C(=O)C2CC=CCC2C1=O (stereo not shown) | 5.21
58 | CCN(CC)CCN1CCn2c3c(c4cc(C)ccc42)CCCC31.Cl (stereo not shown) | -76.3
59 | CCN(CC(=O)NCc1cccs1)S(=O)(=O)c1ccc(F)cc1 | -85
60 | CC(=O)c1cccc(OCC(O)CNCCc2ccc(Cl)cc2)c1 (stereo not shown) | -49
61 | CC(C)(C)c1ccc(OCC(=O)O)cc1 | 17.9
62 | CCOC(=O)C1CCN(C(=O)COc2ccc(N(C)S(=O)(=O)c3ccc(OCC)cc3)cc2)CC1 | -4.08
63 | O=C(CN1C(=O)c2ccccc2C1=O)Nc1ccc(S(=O)(=O)N2CCOCC2)cc1 | -16.9
64 | Cc1cccc(CSc2nc3c(cc2C#N)CN(C)CC3)c1 | -71.2
65 | CN1CCN(CCCNC(=O)CCC(=O)N2CCOc3ccccc32)CC1 | 5.46
66 | CCN1C(=O)C(CC(=O)NCCc2ccccc2)N(NC(=O)c2cccnc2)C1=S (stereo not shown) | -21.1
67 | O=C(C1COc2ccccc2O1)N1CCN(c2ccc(F)cc2)CC1 (stereo not shown) | -40.7
68 | CCC(=O)N1CCN(c2nc(CC)nc3sc4c(c23)CCCC4)CC1 | -71.7
69 | CC1C(=O)N(Cc2ccccc2F)c2ccccc2N1C(=O)c1c(F)cccc1F (stereo not shown) | -6.04

Row | Compound | hERG current change (%, negative = inhibition) at 10uM [%]
70 | O=C(N[C@H]1CCC(=O)N(CCSc2ccc(Br)cc2)CC1)OCc1ccccc1 | -29.2
71 | CN(C(=O)C1CCN(S(=O)(=O)c2cccs2)CC1)c1ccccc1 | -16.9
72 | Cc1ccccc1Nc1nc(N)nc(COC(=O)CCNS(=O)(=O)c2ccccc2)n1 | -9.32
73 | Cc1cc(NC(=O)c2ccc(Br)o2)ccc1NC(=O)c1ccco1 | -58.2
74 | COc1ccc(-n2cc(CNCCN3CCOC3=O)c(-c3ccccc3Cl)n2)cc1 | -18.5
75 | Cc1ccccc1CC1CCN(CCCNC(=O)Nc2ccccc2)CC1 | -68.5
76 | O=C(CN1CCN(c2ncc(C(F)(F)F)cc2Cl)CC1)N1CCN(c2ncc(C(F)(F)F)cc2Cl)CC1 | 11.7
77 | Cn1c(SCC(=O)NC(=O)c2cccc([N+](=O)[O-])c2)nnc1-c1ccc(F)cc1 | -23.3
78 | COc1ncnc2c1ncn2CC1COC(C)(C)O1 (stereo not shown) | 15.9
79 | CCOCC(=O)Nc1cc([N+](=O)[O-])ccc1C | -2.36
80 | CC(C)N(C(=O)COC(=O)CNC(=O)c1ccc(Br)cc1)c1ccccc1 | -15.5
81 | Cc1ccc(OCCNC(=O)CCNS(=O)(=O)c2ccc(Br)cc2)cc1 | 15.7
82 | CCC/C=N/Nc1nnc(Cc2ccc(OC)c(OC)c2)c(=O)[nH]1 | 27.2
83 | CC1CCCC(C)N1CCCNC(=O)Cn1cc2c(n1)CCCC2 (stereo not shown) | -3.99
84 | O=C(CN1C(=O)COc2ccccc21)NCCCN1CCN(Cc2ccccc2)CC1 | -11.7
85 | Cc1ccc(C)c(S(=O)(=O)Nc2ccc(C(=O)NCCc3ccccn3)cc2)c1 | 10.2
86 | COc1ccccc1CN1CC(C(=O)N2CCCCO2)CCC1=O (stereo not shown) | -65.7
87 | Cc1ccccc1NC(=O)NCCCN1CCN(C2CCCCC2)CC1 | -9.26
88 | COc1ccccc1CNC(=O)COC(=O)c1ccc(Cl)c(N)c1 | 21.8
89 | CCc1cc2c(N3CCCCC3)ncnc2s1.Cl | -7.21
90 | CC1CCN(C(=S)Nc2ccc3nc4n(c(=O)c3c2)CCCCC4)CC1 | -55.2
91 | COc1ccccc1CN(C)C(=O)c1cccc(S(=O)(=O)N2CCc3ccccc3C2)c1 | -4.08
